Here are results for 67 compounds from PubChem BioAssay AID652115 (Broad Institute, 2013).

Structures are written as SMILES. “And” between values parts separate entries of the source, which are not always exact repeats. Equal values may be shown once. Screen size: about 330,000 compounds; about 3,800 (1.2%) were called active. Cut-off read from the data, not from the text of the source: active = inhibition above about 15%; inconclusive = no clear call, values can overlap the other calls; inactive = below that. Many of the other results were omitted from the sample, so actives are more common in it than they were. Some compounds were tested as several samples or in several runs, with calls that do not always agree.

The target of the experiment is NAD-dependent protein deacylase sirtuin-5, mitochondrial (Homo sapiens) (UniProt Q9NXA8). Briefly: SIRT5 desuccinylase inhibitors, primary screen, biochemical, fluorescence imaging, single point, set 5 (AID 652115). The conditions noted are these: Purified SirT5, succinyl-peptide AMC, trypsin-coupled fluorescence; at 15 µM; stronger effect = higher value.
Sequence of NAD-dependent protein deacylase sirtuin-5, mitochondrial (Homo sapiens) (Q9NXA8 whole entry, looked up): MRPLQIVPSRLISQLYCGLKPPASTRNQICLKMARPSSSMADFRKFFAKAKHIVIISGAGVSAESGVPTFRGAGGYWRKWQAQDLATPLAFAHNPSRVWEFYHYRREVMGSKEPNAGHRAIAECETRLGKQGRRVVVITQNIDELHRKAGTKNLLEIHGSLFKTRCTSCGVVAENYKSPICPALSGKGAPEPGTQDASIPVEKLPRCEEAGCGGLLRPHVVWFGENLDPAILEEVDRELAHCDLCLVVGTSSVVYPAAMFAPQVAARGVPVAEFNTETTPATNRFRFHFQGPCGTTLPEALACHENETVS
One may read the inhibition as the relative decrease from the control value, in per cent. Regarding `O=C(CN1CCOCC1)N1CCCCN2[C@H](CO)[C@H](c3ccc(-c4ccccc4)cc3)[C@@H]2C1`, the inhibition was -2.91% (inactive).
The figure for `C[C@H](CO)N1C[C@H](C)[C@H](CN(C)C(=O)Nc2ccc(F)cc2)OCCCC[C@H](C)Oc2ccc(NC(=O)CCC(F)(F)F)cc2C1=O` is -0.898% (inactive).
The same measure for `O=C(NCCc1ccc(F)cc1)c1ccc(S(=O)(=O)N2CCCCC2)cc1`: -0.792% (inactive); for `C[C@H]1CN([C@@H](C)CO)C(=O)Cc2cc(NS(=O)(=O)c3ccccc3)ccc2O[C@@H]1CN(C)Cc1ccc(C(=O)Nc2ccccc2N)cc1`: -3.96% (inactive); for `C[C@H](O)C#Cc1ccc2c(c1)O[C@@H](CN(C)C(=O)C1CCCCC1)[C@H](C)CN([C@@H](C)CO)S2(=O)=O`: 5.37% (inactive).
The figure for `COc1ccc(S(=O)(=O)Nc2ccc3c(c2)C(=O)N([C@H](C)CO)C[C@H](C)[C@@H](CN(C)Cc2ccc(-c4ccccc4)cc2)O3)cc1` is 16.6% (active).
`Cc1ccc(S(=O)(=O)Nc2ccc3c(c2)C(=O)N([C@H](C)CO)C[C@@H](C)[C@H](CN(C)S(=O)(=O)c2ccc(C)cc2)OCCCC[C@@H](C)O3)cc1`: the inhibition was 15.5% (active).
The figure for `C[C@@H]1CN([C@H](C)CO)C(=O)c2cccc(NC(=O)Nc3ccccc3)c2O[C@@H]1CN(C)C(=O)NC1CCCCC1` is 3.35% (inactive); for `C/C=C/c1cnc2c(c1)C(=O)N([C@@H](C)CO)C[C@@H](C)[C@@H](CN(C)C(=O)c1cnccn1)O2` it is -1.71% (inactive).
The figure for `CN1C(=O)c2cc(NC(=O)c3cccc(F)c3)ccc2OC[C@H]2O[C@@H](CC(=O)NCc3ccccc3Cl)CC[C@@H]21` is 6.51% (inactive); for `Cc1ccc(NC(=O)Cn2c(C)csc2=O)cc1` it is 4.07% (inactive).
The same measure for `CC(=O)c1ccc(NC(=O)Cn2c(=O)oc3ccccc32)cc1`: -1.5% (inactive); for `N#Cc1c(N2CCCCC2)nc(N)c2c(N)nc(SCC(=O)O)cc12`: 7.29% (inactive); for `COc1ccc(NC(=O)N(C)C[C@H]2OCc3ccccc3-c3ccccc3C(=O)N([C@H](C)CO)C[C@@H]2C)cc1`: 1.71% (inactive).
Consider `C[C@@H]1CN([C@H](C)CO)S(=O)(=O)c2ccc(C#CC3CCCCC3)cc2O[C@H]1CN(C)C(=O)Cc1ccncc1`, for which the inhibition is 0.678% (inactive) and -0.925% (inactive) and 15.2% (active).
The same measure for `Cc1ccc(S(=O)(=O)N(C)C[C@H]2OCCCC[C@@H](C)Oc3ccc(NC(=O)Nc4ccc(F)cc4)cc3C(=O)N([C@@H](C)CO)C[C@H]2C)cc1`: -2.04% (inactive); for `O=C(COC(=O)c1ccc(O)cc1O)c1ccc2c(c1)OCCO2`: 19.1% (active); for `CNC(=O)C[C@@H]1CC[C@H]2[C@H](COc3ccc(NC(=O)c4cccc(OC)c4)cc3C(=O)N2C)O1`: 2.09% (inactive).
The same measure for `CN(C)CC(=O)N[C@@H]1C[C@@H]2O[C@H](CO)CC[C@@H]2O[C@@H]1CCc1ccc(C#Cc2ccccc2)cc1`: -2.33% (inactive); for `CCC(=O)Nc1ccc2c(c1)C(=O)N(C)C[C@@H](OC)[C@H](C)CN(Cc1ccccc1C(=O)O)[C@@H](C)CO2`: 2.25% (inactive).
The same measure for `CN(C)[C@@H]1C(=O)C(C(N)=O)=C(O)[C@@]2(O)C(=O)C3=C(O)c4c(O)ccc(Cl)c4[C@@H](O)[C@H]3C[C@@H]12`: 6.39% (inactive).
On to `O=C1NC(c2ccncc2)Nc2sc3c(c21)CCCC3` (configuration not stated), for which the inhibition is 15.5% (active).
Turning to `Cc1ccc(S(=O)(=O)N[C@@H]2CC[C@H](CCn3cc(-c4cccc(F)c4)nn3)O[C@@H]2CO)cc1`, the inhibition was -2.4% (inactive).
The figure for `COc1ccccc1-c1ccc([C@H]2[C@H](CO)N(C(=O)C3CC3)C23CN(C(C)=O)C3)cc1` is 2.52% (inactive).
The same measure for `O=C(c1cccc(S(=O)(=O)N2CCCC2)c1)N(Cc1ccco1)C1CCS(=O)(=O)C1` (configuration not stated): 18.1% (active).
The same measure for `O=C(C[C@@H]1C[C@H]2c3cc(NC(=O)C4CCC4)ccc3O[C@H]2[C@@H](CO)O1)NCc1ccc2c(c1)OCO2`: 5.03% (inactive); for `Cc1scc(C(=O)NNC(=S)NCC(C)C)c1C`: -4.94% (inactive).
Turning to `Cc1ccc(S(=O)(=O)N(C)C[C@H]2OCCCC[C@@H](C)Oc3ccc(NS(C)(=O)=O)cc3C(=O)N([C@H](C)CO)C[C@@H]2C)cc1`, the inhibition was -1.35% (inactive).
Take `C[C@@H]1CN([C@@H](C)CO)S(=O)(=O)c2ccc(C#CCN(C)C)cc2O[C@@H]1CN(C)S(=O)(=O)c1cccc(F)c1`: the inhibition is 2.43% (inactive).
Turning to `CCCNC(=O)C[C@H]1C[C@@H]2c3cc(NC(=O)NC4CCCC4)ccc3O[C@@H]2[C@@H](CO)O1`, the inhibition is -4.3% (inactive).
The figure for `C/C=C/c1ccc([C@H]2[C@@H](CO)N(C(=O)C3CC3)[C@@H]2CNC(=O)NC(C)C)cc1` is -3.13% (inactive).
On to `CN(C)C(CNC(=O)c1cc2ccccc2o1)c1ccccc1` (configuration not stated), for which the inhibition was -2.25% (inactive).
On to `COCC(C)n1c(SCc2ccc(C(=O)OC)o2)nc2ccccc2c1=O` (configuration not stated), for which the inhibition is 1.17% (inactive).
The figure for `CO[C@H]1O[C@H](CO)[C@@H](OC(=O)Nc2ccccc2-c2ccccc2)[C@H](OC(=O)Nc2ccccc2)[C@H]1OC(=O)Nc1ccccc1` is 8.45% (inactive); for `COc1cccc(-c2ccc([C@H]3[C@H]4CN(C(=O)NC(C)C)CC(=O)N4[C@H]3CO)cc2)c1` it is 1.38% (inactive); for `O=C(Nc1ccccc1F)N1C[C@@H]2[C@H](c3ccccc31)[C@@H](CO)N2C(=O)Nc1ccccc1` it is -0.735% (inactive).
Regarding `O=C(C[C@@H]1CC[C@H](NC(=O)NC2CCCCC2)[C@H](CO)O1)NCc1ccc(F)cc1`, the inhibition is 2.17% (inactive).
The same measure for `CN1CCN(C(=O)C[C@@H]2C=C[C@@H](NS(=O)(=O)c3cccc(F)c3)[C@@H](CO)O2)CC1`: 1.94% (inactive); for `COc1ccc2c3c([nH]c2c1)[C@H](CO)N(C(=O)NC1CCCC1)CC31CN(C(=O)Nc2cccc(F)c2)C1`: 5.32% (inactive); for `COCC(=O)Nc1ccc2c(c1)OC[C@@H](C)N(C(=O)c1cnccn1)C[C@H](C)[C@H](OC)CN(C)C2=O`: -3.74% (inactive).
The figure for `O=C1CN(Cc2ccc(F)cc2)C[C@H]2[C@@H](c3ccc(Br)cc3)[C@H](CO)N12` is 2.52% (inactive); for `CN(C)C(=O)C[C@@H]1CC[C@@H](NC(=O)NC2CCCC2)[C@@H](CO)O1` it is 1.11% (inactive).
The same measure for `CC(C)c1cn([C@H]2C[C@@H]3O[C@H](CO)CC[C@@H]3O[C@@H]2CCc2ccc(C#CC3CCCCC3)cc2)nn1`: -3.82% (inactive).
Turning to `COc1ccc2c3c(n(C)c2c1)[C@H](CO)N(S(=O)(=O)c1ccc(C)cc1)CC31CN(C(=O)c2ccccn2)C1`, the inhibition is 1.96% (inactive).
The figure for `O=[N+]([O-])c1ccc2c(c1)Nc1nc3ccccc3nc1N2` is 1.03% (inactive); for `CCN(CC(=O)NCCc1ccccc1)S(=O)(=O)c1ccccc1` it is 13.5% (inactive); for `O=C(Nc1nnc(C2CC2)s1)c1ccccn1` it is 23.4% (active).
Turning to `CC(C)NC(=O)Nc1ccc2c(c1)C(=O)N([C@@H](C)CO)C[C@H](C)[C@H](CN(C)S(=O)(=O)c1ccc(Cl)cc1)OCCCC[C@H](C)O2`, the inhibition is 4.57% (inactive).
The same measure for `Cc1ccc2nc(CN(C)C(=O)[C@@H](Cc3ccccc3)NC(=O)[C@H]3O[C@@H](n4ccc(=O)[nH]c4=O)[C@H](O)[C@@H]3O)[nH]c2c1`: 0.009% (inactive).
With `C[C@@H]1CN([C@H](C)CO)C(=O)Cc2cc(NC(=O)Cc3ccccc3)ccc2O[C@H]1CN(C)Cc1ccc(Oc2ccccc2)cc1`, the inhibition was 11.3% (inactive).
For the compound `C[C@H]1CN([C@@H](C)CO)C(=O)c2cc(C3=CCCCC3)cnc2O[C@@H]1CN(C)C(=O)c1ccc(F)cc1`, the inhibition was 1.19% (inactive).
With `CCOC(=O)Cc1ncccc1C(=O)Nc1ccc(OC)cc1`, the inhibition is 15.7% (active).
Regarding `Cc1ccc(S(=O)(=O)N(C)C[C@@H]2OCCCC[C@@H](C)Oc3ccc(NS(=O)(=O)c4ccc(F)cc4)cc3C(=O)N([C@H](C)CO)C[C@H]2C)cc1`, the inhibition is 19.9% (active).
The figure for `COc1ccc(NC(=O)N(C)C[C@@H]2OCCCC[C@H](C)Oc3ccc(NC(=O)c4ccccc4)cc3C(=O)N([C@H](C)CO)C[C@H]2C)cc1` is 3.2% (inactive).
The same measure for `COc1ccc2c3c(n(C)c2c1)[C@@H](CO)N(CC1CC1)CC31CCN(C(=O)c2ccc3c(c2)OCO3)CC1`: 3.18% (inactive); for `O=C(C[C@@H]1CC[C@H](NC(=O)Nc2ccc(F)cc2)[C@H](CO)O1)NCc1ccccn1`: 1.52% (inactive); for `N#CCc1c(C#N)c(N)nc(N2CCCC2)c1C#N`: 26.2% (active).
The figure for `CN1c2ccc(-c3cccc(F)c3)cc2[C@@H]2[C@@H](CCN2C(=O)Nc2ccccc2F)[C@@H]1CO` is -18.1% (inactive); for `CO[C@@H]1CN(C)C(=O)c2cc(NC(=O)c3ccno3)ccc2OC[C@@H](C)N(S(C)(=O)=O)C[C@@H]1C` it is 0.416% (inactive); for `C[C@@H]1CCCCO[C@H](CN(C)CC2CCCCC2)[C@H](C)CN([C@H](C)CO)C(=O)c2cc(NS(=O)(=O)c3ccc(F)cc3)ccc2O1` it is 16% (active).
Take `C#CCOc1ccc(/C=C2/C(=O)NN(c3ccccc3)C2=O)cc1OC`: the inhibition is 98.1% (active).
The figure for `C[C@H]1CN([C@@H](C)CO)S(=O)(=O)c2ccc(C#Cc3ccccc3)cc2O[C@H]1CN(C)S(=O)(=O)c1cn(C)cn1` is 2.56% (inactive).
The same measure for `O=C(Nc1nnc(C2CC2)s1)c1cc(Cl)sc1Cl`: -1.4% (inactive).
The figure for `C[C@@H]1CN([C@@H](C)CO)C(=O)c2c(c3ccccc3n2C)-c2ccccc2CO[C@@H]1CN(C)S(=O)(=O)c1ccc(F)cc1` is 3.02% (inactive).
In the case of `CO[C@@H](CN(C)C(=O)c1cnccn1)[C@@H](C)CN([C@@H](C)CO)S(=O)(=O)c1ccc(F)cc1`, the inhibition was 3.39% (inactive).
Regarding `COc1ccc(CN(C)C[C@@H]2OCCCC[C@@H](C)Oc3ccc(NC(=O)Nc4ccc(C(F)(F)F)cc4)cc3C(=O)N([C@H](C)CO)C[C@H]2C)cc1`, the inhibition was 6.39% (inactive).
As to `C[C@H](CO)N1C[C@H](C)[C@@H](CN(C)C(=O)Nc2ccnc(N3CCOCC3)c2)OCc2ccccc2-c2c(n(C)c3ccccc23)C1=O`, the inhibition is -5.68% (inactive).
